SMN2 splice enh: enhancers of SMN2 splice variant expression; HEK293 SMN2-luciferase splicing reporter, luminescence, 30-36 h; Potency, µM (series often up to 46.1 µM), inactives show at the highest dose activity change, positive = activation, most hits filed as activators; hit rate 2.8% among 210,000; further: % of control where 0% means no effect; nearly all actives have a fitted effect of over 55% in size
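HEK293 cells carry an SMN2 […]–luciferase reporter in which exon 7 inclusion puts luciferase in frame. Cells were plated 10-12 h before compound addition, then incubated 30-36 h at 37C. ONE-Glo luminescence was read; sodium butyrate at 4.5 mM final served as control.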
ELG1 genotox: induces genotoxicity in HEK293T cells with luciferase-tagged ELG1; HEK293T ELG1-luciferase reporter, luminescence, 16 h; Potency, µM (titrated, usually from 46 µM), inactives show at the highest dose activity change, positive = activation, hits mostly activators; hit rate 1.3% among 330,000; further: % of control where 0% means no effect; nearly all actives have a fitted effect of over 60% in size
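DMSO vehicle served as control against compound-treated ELG1-luciferase HEK293T cells; exposure lasted 16 hr at 37 °C and 5% CO2, followed by ONE-Glo luminescence detection after 30 min.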
Rab9 prom act: activators of Rab9 promoter. Potency, µM (titrated, usually from 9.22 µM), inactives show at the highest dose activation, negative = inhibition, actives largely listed as activators. hit rate 2.8% among 320,000. Huh7 Rab9 promoter-luciferase reporter, luminescence, 24 h. AID 485297; further: % of control where 0% means no effect; nearly all actives have a fitted effect of over 60% in size
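Luminescence read-out: Huh7 cells stably expressing Rab9-luciferase, treated 24 h with compound at 37 °C, then lysed with luciferase reagent for 10 min at ambient before reading.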
NPC1 prom act: activators of NPC1 promoter | Huh7 NPC1 promoter luciferase reporter, 24 h | Potency, µM (series often up to 9.22 µM), inactives show top-dose activation, hits mostly activators | hit rate 2.4% among 320,000; further: % of control where 0% means no effect; nearly all actives have a fitted effect of over 60% in size
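Luminescence from an NPC1 promoter-driven luciferase reporter in stably transfected Huh7 cells was measured after 24 h compound treatment at 37 °C, followed by 10 min ambient incubation with luciferase detection reagent.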
Luc counter: Kinase-Glo luciferase inhibition (counter-screen) | Q27757 | Potency, µM (titrated, usually from 38.3 µM), for inactives: top-dose activity change, negative = inhibition, usual class: inhibitors | Kinase-Glo luciferase, ATP luminescence, 8 min | hit rate 0.28% among 200,000 | AID 1379; further: on the % scale 0 is the no-effect control and ±100 the full control effect; nearly all actives have a fitted effect of over 60% in size
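Recombinant Kinase-Glo luciferase, 10 uM ATP (linear range), luciferin; imidazole pH 7.2 / KCl / MgCl2 / Tween / BSA buffer; 8 min RT; luminescence.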
FLuc counter: counter-screen for miR-21 project: firefly luciferase inhibitors or activators | Potency, µM (top dose mostly 57.5 µM), inactives show top-dose activity change, negative = inhibition, actives largely listed as inhibitors | purified FLuc, Km substrates, luminescence inhibition | hit rate 6.9% among 360,000 | P08659 | AID 588342;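 further: plate controls were vehicle for no effect and reference inhibitor for full effect; nearly all actives have a fitted effect of over 55% in size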
Target sequence (P08659 whole entry, looked up): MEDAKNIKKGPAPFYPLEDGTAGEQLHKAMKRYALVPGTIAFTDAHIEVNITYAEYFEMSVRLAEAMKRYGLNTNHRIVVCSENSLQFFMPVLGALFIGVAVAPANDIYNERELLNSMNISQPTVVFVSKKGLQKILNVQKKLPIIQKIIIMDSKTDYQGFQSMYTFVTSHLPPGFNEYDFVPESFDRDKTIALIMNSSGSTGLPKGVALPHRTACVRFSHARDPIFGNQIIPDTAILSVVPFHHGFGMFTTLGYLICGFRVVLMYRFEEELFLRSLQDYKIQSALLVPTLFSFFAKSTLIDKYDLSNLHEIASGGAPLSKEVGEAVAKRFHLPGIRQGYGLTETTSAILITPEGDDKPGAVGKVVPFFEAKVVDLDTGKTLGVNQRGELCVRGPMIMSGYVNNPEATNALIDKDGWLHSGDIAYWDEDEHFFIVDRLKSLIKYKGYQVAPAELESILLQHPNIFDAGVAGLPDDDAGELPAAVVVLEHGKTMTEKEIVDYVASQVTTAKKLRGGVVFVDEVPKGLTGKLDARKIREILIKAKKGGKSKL
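Biochemical qHTS of compounds, final roughly 60 µM downward over six points, against 10 nM purified firefly luciferase using Km concentrations of substrates (10 uM D-luciferin, 10 uM ATP) in Tris acetate pH 7.5 buffer; luminescence output.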
Starred values were filed as active, the others as inactive; ? = inconclusive; nt = no result given; [ ] = another dose, or the depositor's remark. In the library only some 7.5% were active in any assay of this set; here they are far more common. The call rests on the fitted dose curve; in most records, active means well fitted curve in the direction sought with a large enough effect; inconclusive means small, poorly fitted or top-dose-only effect, or another doubt; inactive means no such curve, though single readings can be large; an effect the other way counts as inactive or inconclusive. Potency means the concentration at half of the fitted maximal effect.

SMILES	SMN2 splice enh	ELG1 genotox	Rab9 prom act	NPC1 prom act	Luc counter	FLuc counter
CC(C)(C)c1csc(NC(=O)c2cccnc2)n1	nt	-2%	0%	-2%	nt	?
Cc1nn(C)cc1/C=C/C(=O)c1ccc(O)cc1	-10%[1.84 µM]	21µM*	?	?	-6%	13µM*
Cc1csc(CNC(=O)C2CCC(=O)N(CCc3cccc(F)c3)C2)n1 (stereo not drawn)	nt	1%	9%	0%	nt	4%
COc1cccc(C(=O)NC2CCCC2)c1	0%	5%	21%	2%	-1%	-9%
Cc1nc(NC(=O)c2ccc(F)cc2)sc1C(=O)Nc1ccc2c(c1)CCC2	?	7%	5%	0%	?	13µM*
COc1ccc(C(=O)NC(=O)NC2(C(Cl)(Cl)Cl)OCCO2)cc1	2.2µM*	0.65µM*	0.25µM*	0.35µM*	-8%	0.95µM*
CNc1ccc(Br)cc(C(=O)/C=C/c2cccc(OC)c2OC)c1=O	nt	-13%	-5%	-1%	-5%	?
COc1ccc(C(=O)Nc2nc3cc(OC)c(OC)cc3c(=O)[nH]2)cc1	-30%	1%	-2%	-2%	-1%	1%
Cc1ccc(C)c(NC(=O)Cn2c(=O)n(Cc3ccc4c(c3)OCO4)c(=O)c3ccccc32)c1	-2%	nt	nt	nt	nt	-2%
CCc1ccccc1N(c1nc(-c2ccc(OC)c(OC)c2)no1)c1nc(-c2ccc(OC)c(OC)c2)no1	-8%	nt	nt	nt	nt	-2%
O=C(Nc1ncc([N+](=O)[O-])s1)c1ccc2c(c1)OCO2	nt	?	1.3µM*	3.2µM*	nt	0.11µM*
Cc1nc2scc(C)n2c(=O)c1S(=O)(=O)N1CCN(c2cccc(C(F)(F)F)c2)CC1	-23%	-3%	3%	-2%	nt	2%
Cc1cccc(-c2cc3nc(C)cc(NCCCn4ccnc4)n3n2)c1	-13%	?	-8%	2%	-3%	15µM*
CC(C)(C)OC(=O)[C@H](C1N[C@@H](C(=O)O)C(C)(C)S1)N1C(=O)c2ccccc2C1=O (stereo partly drawn)	-1%[9.22 µM]	nt	nt	nt	-4%[7.66 µM]	nt
CN(CC(=O)Nc1ccc(Cl)cc1)C(=O)Cc1c(F)cccc1Cl	nt	1%	-1%	-5%	nt	-2%
COc1ccc(CC(=O)OCC(=O)Nc2c(C)n(C)n(-c3ccccc3)c2=O)cc1OC	nt	-2%	10%	1%	nt	1%
CC(C)(CNC(=O)c1ccc(-c2ccccc2Cl)o1)N1CCOCC1	nt	13µM*	?	?	nt	?
Cc1ccc(OC(=O)c2ccc3c(=O)n4c(nc3c2)CCC4)cc1	nt	6%	-7%	-8%	nt	6µM*
O=C(N/N=C/c1cccnc1)c1ccc2c(c1)OCCO2	8.9µM*	?	3.2µM*	?	?	6µM*
C=CCn1c(N)c(C(=O)NCCC2=CCCCC2)sc1=S	13µM*	?	19%	24%	4%	?
CCOC(=O)c1ccc(N2C(=O)c3n[nH]c(C)c3C2c2ccco2)cc1 (stereo not drawn)	-34%	-2%	-4%	?	-7%	-1%
COc1ccc(C(OCC(O)CN2CCC(O)CC2)c2ccc(OC)cc2)cc1 (stereo not drawn)	nt	6%	1%	1%	nt	2%
CCCCc1ccc(Nc2ncnc3c2cnn3-c2ccc(C)cc2)cc1	nt	nt	nt	nt	nt	-10%
O=C1N/C(=N\N=C\c2ccccn2)SC1Cc1cccc(SC(F)F)c1 (stereo not drawn)	-81%	10%	-10%	-1%	-2%	15µM*
CC1Oc2ccccc2C=C1/C=N/NC(=O)c1ccncc1 (stereo not drawn)	nt	0%	-2%	0%	nt	17µM*
SMILES	SMN2 splice enh	ELG1 genotox	Rab9 prom act	NPC1 prom act	Luc counter	FLuc counter
O=C(NCCCN1CCN(c2ccccc2F)CC1)c1ccc2nc(CCc3ccccc3)oc2c1	nt	nt	nt	nt	nt	-11%
O=C(/C=C/c1ccc2c(c1)OCO2)N1CCN(c2ccc(Cl)cc2)CC1	-36%	2%	-2%	-1%	2%	-3%
COc1ccccc1C(=O)Nc1ccc2c(c1)nc(CCNC(=O)c1ccco1)n2C	nt	8%	4%	-18%	nt	?
COc1ccc2cc(CCNC(=O)c3ccco3)c(=O)[nH]c2c1	nt	10µM*	1.4µM*	1.6µM*	nt	12µM*
Nc1nc(Nc2ccccc2)sc1C(=O)c1ccccc1	nt	-3%	?	2.5µM*	nt	19µM*
O=C1N/C(=N\N=C\c2cccs2)SC1Cc1cccc(Cl)c1 (stereo not drawn)	-51%	0%	-10%	-17%	6%	-4%
Cc1noc(NS(=O)(=O)c2ccc(N/C=C/C(=O)c3ccc(F)cc3)cc2)c1C	-27%	-5%	17%	5%	1%	21µM*
Oc1oc(-c2cccc3ccccc23)nc1/C=N/c1nccs1	3%	4%	0%	-6%	4%	3%
O=C(Nc1ccc(SC(F)F)cc1)c1ccc2c(=O)n3c(nc2c1)CCC3	nt	11%	?	18%	nt	2.4µM*
CSc1nc(-c2ccc(Cl)cc2)nn1C(=O)c1ccccc1	nt	17%	?	25%	nt	11µM*
CCN(C(=O)c1ccco1)c1nnc(-c2cccnc2)s1	nt	?	?	?	nt	13µM*
Cc1ccnc(Nc2nc(-c3ccccc3)cs2)c1	nt	?	?	1.4µM*	nt	1.1µM*
Oc1cccc2ccc(/C=C/c3cccs3)nc12	25%	2.2µM*	2.8µM*	?	-17%	2.1µM*
Cc1ccc(Nc2nc(-c3ccc(O)c(O)c3)cs2)nc1	nt	?	-33%	-23%	-2%	3µM*
CC1Cc2cc(S(=O)(=O)NCc3ccccc3Cl)ccc2N1C(=O)C1CCC1 (stereo not drawn)	nt	nt	nt	nt	nt	-17%
Cc1c(CC(=O)N[C@@H](C)C(=O)O)c(=O)oc2cc3c(cc12)CCC(C)(C)O3	nt	0%	15%	4%	nt	?
CC(=O)c1ccc(S(=O)(=O)N2CCN(c3nn(C)c(=O)n(C)c3=O)CC2)cc1	nt	1%	-2%	-5%	nt	4%
COc1ccc(Nc2nnc(SCC(=O)NC3CCS(=O)(=O)C3)s2)cc1 (stereo not drawn)	nt	11%	23%	22%	nt	5.4µM*
CCCCCC(=O)Nc1cccc(C2=NOC3(C2)C[C@H](C(N)=O)N(C(=O)CCCCC)C3)c1 (stereo partly drawn)	nt	-9%	-7%	-4%	nt	-4%
CC(C)(C)c1ccc(C(=O)NC(=S)NCC2CCCO2)cc1 (stereo not drawn)	nt	4%	12%	7%	nt	27µM*
C=CCOC(=O)N[C@H](/C(C(=O)OC)=C(\C)NCc1ccccc1)c1ccc(C)cc1	9%	nt	nt	nt	2%	nt
Cc1ccnc(NC(=O)c2ccccc2NC(=O)c2ccc(Cl)cc2Cl)c1	nt	?	-14%	-23%	nt	12µM*
Cc1ccc(NC(=O)Cn2cnc3c(=O)n(C)c(=O)n(C)c32)c(C)c1	-23%	0%	-5%	2%	-3%	0%
COc1ccc(N(C(=O)COc2ccccc2OC)S(=O)(=O)c2ccc(Cl)cc2)cc1	-18%	nt	nt	nt	nt	0%
COc1cccc(/C=c2\sc3nc(-c4cccs4)nn3c2=O)c1OC	17%	2%	-3%	0%	-4%	8.5µM*
